Laboratory results from PubChem BioAssay (NCI).
About 83,000 compounds went through this panel and 20% of them were active in at least one assay; those are over-represented in the sample as a whole.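 Negative percent growth values reflect cell death: -40 means 40% of the cells present at the start died, and -100 means all died.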 Values without a mark were called inactive. Active and inactive are the calls of the source.

Each compound was assayed on HOP-62 NSCLC (assay: NCI-60 one-dose screen, 48 h (100 = growth as untreated, 0 = no growth, -100 = all killed)). Conditions: 10 µM unless noted.
Procedure: Growth inhibition of the HOP-62 human Non-Small Cell Lung tumor cell line is measured as a screen for anti-cancer activity. Cells are grown in 96 well plates and exposed to the test compound for 48 hours. Compounds are tested at a single concentration, which is 10^-5 M for most compounds. The reported endpoint is percent growth (GI% or GIPRCNT), where numbers from 0 - 100% represent growth inhibition, and numbers from -100% - 0 represent cell death. For example, a value of 40 represents 60% growth inhibition. A value of 0 means no net growth occurred over the course of the experiment. A value of -40 indicates 40% of cells at the beginning of the experiment died by the end of the experiment. A value of -100 means all cells are dead at the end of the experiment.
NCI-60 Human Tumor Cell Lines Screen was performed using the standard one-dose NCI protocol, which is described in more detail at https://dtp.cancer.gov/discovery_development/nci-60/default.htm.
Compounds with GIPRCNT values below 10 were considered active. Activity score was based on GIPRCNT using the following formula: […]
Score is 0 for GIPRCNT values of 100 or above, 50 for GIPRCNT values of 0, and 100 for GIPRCNT values of -100.

Structure (SMILES)	growth
CNC(C)Cc1ccccc1 (stereo not given) (tested in a mixture with another compound)	98%
CCOCC1(CCc2ccccc2)C(=O)NC(=S)NC1=O	104%
O=C(Nc1ccc(S(=O)(=O)F)cc1)Oc1ccccc1	93.3%
CCC[CH2][Sn]1([CH2]CCC)[O]C(=O)c2cccc([N+](=O)[O-])c2C(=O)[O]1	-90.7% (active)
O1[As]2O[As]3O[As]1O[As](O2)O3	-41.6% (active)
CCOC(=O)c1cnc(SCc2ccc(Cl)c(Cl)c2)nc1N1CC1	64.9%
Oc1c(Br)cc(Br)cc1Br.[Cu+2]	121%
Nc1ccc([N+](=O)[O-])c2c1Oc1ccccc1O2	90.9%
CNc1ccc(C(=O)CC(O)CCC(C)C2OC(=O)CC(O)CC(=O)CC(O)CC(O)CC(O)CC(O)CC3(O)CC(O)C(C(=O)OC)C(CC(O[C@@H]4O[C@H](C)[C@@H](O)[C@H](N)[C@@H]4O)/C=C/C=C/C=C/C=C/C=C/C=C/C=C/C2C)O3)cc1 (stereo not given in full)	-25.9% (active)
O=C1NC2(CCNCC2)Nc2ccccc21	96.6%
CC(C)CCC[C@@H](C)[C@H]1CC[C@H]2[C@@H]3CC=C4C[C@@H](OC(=O)Cc5ccc(N(CCCl)CCCl)cc5)CC[C@]4(C)[C@H]3CC[C@]12C	105%
CC(C)(NC(=O)c1nn(CCCCCF)c2ccccc12)c1ccccc1	94.2%
CC(=O)O[C@@H]1C2=C(C)C3(CC3)[C@@](C)(O)C(=O)C2=C[C@@]1(C)CO	-10.1% (active)
COc1c(O)c2c3c(c1OC)-c1ccccc1CC3N(C)CC2 (stereo not given)	104%
CC(/C=N/N=C(N)N)=N\N=C(N)N	64.2%
CC12CCC(=O)C=C1CCC1C2CCC2(C)C(C(=O)COC(=O)Cc3ccc(N(CCCl)CCCl)cc3)CCC12 (stereo not given)	106%
CCCC(C)(C)c1ccc2c(c1)OC(C)(C)[C@@H]1CC=C(C)C[C@@H]21	90.4%
C[C@]12C[C@H](O)[C@H]3[C@@H](CCC4=CC(=O)CC[C@@]43C)[C@@H]1CC[C@@H]2O	105%
O=[N+]([O-])c1ccc2cnn(CSP(=S)(c3ccccc3)c3ccccc3)c2c1	59.3%
n1nc(-c2nonc2-c2nn[nH]n2)n[nH]1	112%

Structure (SMILES)	growth
COc1cc(C2=NN(c3ccccc3)C(c3sc(N(CCCl)CCCl)nc3Cl)C2)cc(OC)c1OC (stereo not given)	79.7%
O=C(O)c1nn(Cc2ccc(Cl)cc2)c2ccccc12	108%
COC(=O)C(=[N+]=[N-])C(=O)OC	103%
CNC(=O)Oc1ccccc1	116%
C#CC1(O)CCC2(C)C(CCC3C4CCC(=O)C4(C)CCC32)C1 (stereo not given)	94.3%
C[CH2][Sn]([CH2]C)([CH2]C)[NH]S(=O)(=O)c1ccc(C)cc1	121%
CC(C)CCC1(CCO)C(=O)NC(=S)NC1=O	105%
CCOc1cc(C=C(C#N)C#N)cc(Br)c1O	111%
CCCCCN(CCCCC)CC(O)c1ccc(C)c(Cl)c1 (stereo not given)	90.1%
CC[C@@H](C)/C=C(C)/C=C/C(=O)c1c(O)c(-c2ccc(O)cc2)cn(O)c1=O	9.35% (active)
ClCCN(CCCl)C(c1ccccc1)c1ccc(Cl)cc1 (stereo not given)	108%
C[C@]12CC[C@H](OC3OC(O)C(O)C(O)C3O)C=C1CCC1C2CC[C@]2(C)[C@@H](c3ccc(=O)oc3)CC[C@]12O (stereo not given in full)	-97.8% (active)
Cc1cc([N+](=O)[O-])c(Cl)cc1NS(=O)(=O)c1ccccc1	90%
C[CH2][Pb]([CH2]C)([CH2]C)[O]C(=O)COc1ccccc1	-9.05% (active)
c1cnc2c(c1)ccc1ncccc12	103%
O=CN1N=C(c2ccccc2)CC1c1sc(N(CCCl)CCCl)nc1Cl (stereo not given)	86.9%
COc1cc(/C=C\c2cc(OC)c(OC)c(OC)c2)cc(N/C=C\C(=O)c2ccc(OC(F)(F)F)cc2)c1OC	23.8%
O=C(NCCNC(=O)c1ccc([As](O)O)cc1)c1ccc([As](O)O)cc1	105%
COc1cc[c]([Hg][Cl])cc1	82.6%
CC[CH2][Pb]([CH2]CC)([CH2]CC)[O]C(=O)C(F)(F)F	-84.3% (active)
